Laboratory results published in the antibiotic and cytotoxicity screens of Wong et al. (2023).
In all, about 39,000 compounds went through this assay and about 3,300 (8.5%) were called active. This is one part of a sample in which actives are shown more often than they occur.

test system: HepG2; assay: cytotoxicity call (relative viability < 0.9); conditions: 10 µM

SMILES	cytotoxicity call
Cc1ccc(S(=O)(=O)N(C)C[C@@H]2Oc3ccc(N(C)C)cc3CC(=O)N([C@H](C)CO)C[C@@H]2C)cc1	active
C[C@H]1CN([C@@H](C)CO)C(=O)c2cccc(NC(=O)c3ccncc3)c2O[C@H]1CN(C)Cc1ccc(C(=O)O)cc1	inactive
C[C@@H]1CCCCO[C@H](CN(C)Cc2ccccc2)[C@H](C)CN([C@@H](C)CO)C(=O)c2cc(NC(=O)C3CCCCC3)ccc2O1	inactive
COc1ccc(NC(=O)Nc2ccc3c(c2)C(=O)N([C@@H](C)CO)C[C@@H](C)[C@@H](CN(C)Cc2ccccc2)OCCCC[C@H](C)O3)cc1	inactive
COc1ccc(S(=O)(=O)Nc2ccc3c(c2)C(=O)N([C@@H](C)CO)C[C@@H](C)[C@@H](CN(C)Cc2ccc(Cl)c(Cl)c2)OCCCC[C@@H](C)O3)cc1	active
CS(=O)(=O)Nc1ccc2c(c1)[C@@H]1C[C@@H](CC(=O)NCc3ccc(-c4ccccc4)cc3)O[C@@H](CO)[C@@H]1O2	inactive
C[C@@H]1CCCCO[C@H](CN(C)C(=O)Nc2ccc(F)cc2)[C@@H](C)CN([C@H](C)CO)C(=O)c2cc(NS(=O)(=O)c3ccc(F)cc3)ccc2O1	inactive
COc1cc(-c2ccc(NN=C3C=Cc4c(S(=O)(=O)O)cc(S(=O)(=O)O)c(N)c4C3=O)c(OC)c2)ccc1NN=C1C=Cc2c(S(=O)(=O)O)cc(S(=O)(=O)O)c(N)c2C1=O	active
CN(C)CC(=O)N[C@@H]1CC[C@@H](CCNS(=O)(=O)c2ccccc2)O[C@H]1CO	inactive
O=C(C[C@H]1C=C[C@@H](NC(=O)c2cccc(F)c2)[C@@H](CO)O1)NCCN1CCCC1	inactive
CCCC#Cc1ccc2c(c1)O[C@H](CN(C)S(=O)(=O)c1cccc(OC)c1)[C@H](C)CN([C@@H](C)CO)S2(=O)=O	inactive
C[C@@H]1CCCCO[C@H](CN(C)CC2CC2)[C@@H](C)CN([C@H](C)CO)C(=O)c2cc(NC(=O)Nc3cccc4ccccc34)ccc2O1	inactive
Cc1ccc(S(=O)(=O)N(C)C[C@@H]2OCCCC[C@@H](C)Oc3ccc(NC(=O)Cc4ccccc4)cc3C(=O)N([C@H](C)CO)C[C@@H]2C)cc1	inactive
C[C@@H]1CN([C@H](C)CO)C(=O)Cc2cc(NS(=O)(=O)c3ccc(F)cc3)ccc2O[C@H]1CN(C)Cc1ccc(Oc2ccccc2)cc1	active
Cc1ccc(S(=O)(=O)N(C)C[C@H]2Oc3cc(C#Cc4ccncc4)ccc3S(=O)(=O)N([C@H](C)CO)C[C@H]2C)cc1	active
C[C@@H]1CN([C@@H](C)CO)C(=O)c2cccc(NC(=O)c3cnccn3)c2O[C@@H]1CN(C)Cc1ccncc1	inactive
C[C@@H]1CN([C@H](C)CO)C(=O)c2cccc(NC(=O)c3ccc(-c4nccs4)cc3)c2O[C@@H]1CN(C)Cc1ccc(C(=O)Nc2ccccc2N)cc1	active
C[C@@H]1CCCCO[C@@H](CN(C)Cc2ccc(Cl)c(Cl)c2)[C@H](C)CN([C@@H](C)CO)C(=O)c2cc(NC(=O)c3ccccc3)ccc2O1	active
N=C(C[n+]1ccccc1)NO	active
O=C(C[C@H]1C[C@H]2c3cc(NS(=O)(=O)c4ccc(F)cc4)ccc3O[C@H]2[C@H](CO)O1)NCc1cccc(F)c1	inactive
CO[C@@H]1CN(C)C(=O)c2cc(NC(=O)NC3CCCCC3)ccc2OC[C@H](C)N(CCc2ccccc2)C[C@@H]1C	inactive

SMILES	cytotoxicity call
CC[C@H](C#CCN1CCOCC1)OC(C)=O	inactive
C[C@@H]1CN([C@@H](C)CO)C(=O)Cc2cc(NC(=O)Nc3cccc4ccccc34)ccc2O[C@H]1CN(C)Cc1ccncc1	inactive
C[C@H](CO)N1C[C@H](C)[C@@H](CN(C)Cc2ccc(-c3ccccc3)cc2)Oc2ccc(NC(=O)Cc3ccccc3)cc2CC1=O	inactive
O=C(O)CCCCCCCCCCCC[C@@H]1C=CCC1	inactive
CO[C@@H](CN(C)C(=O)C1CCOCC1)[C@@H](C)CN(C(=O)Nc1ccc(C(F)(F)F)cc1)[C@@H](C)CO	inactive
C[C@@H]1CCCCO[C@H](CN(C)C(=O)c2ccccc2)[C@H](C)CN([C@@H](C)CO)C(=O)c2cc(NC(=O)Nc3cccc4ccccc34)ccc2O1	inactive
COc1ccc(S(=O)(=O)N(C)C[C@H]2Oc3ccc(NC(=O)CCC(F)(F)F)cc3CC(=O)N([C@@H](C)CO)C[C@H]2C)cc1	inactive
C[C@@H]1CN([C@@H](C)CO)C(=O)c2cc(C#CCN(C)C)cnc2O[C@@H]1CN(C)C(=O)Nc1cc(F)ccc1F	inactive
COc1ccc(NC(=O)Nc2ccc3c(c2)C(=O)N([C@@H](C)CO)C[C@@H](C)[C@H](CN(C)C(=O)Nc2cccc4ccccc24)OCCCC[C@@H](C)O3)cc1	inactive
Cc1noc(C)c1S(=O)(=O)N(C)C[C@H]1OCCCC[C@@H](C)Oc2ccc(NC(=O)Nc3ccc(C(F)(F)F)cc3)cc2C(=O)N([C@@H](C)CO)C[C@H]1C	inactive
C[C@H](CO)N1C[C@H](C)[C@H](CN(C)C(=O)Nc2ccc(F)cc2)Oc2ncc(C#Cc3ccc(C(F)(F)F)cc3)cc2C1=O	inactive
COc1ccc(C#Cc2ccc3c(c2)O[C@@H](CN(C)C(=O)CN2CCOCC2)[C@H](C)CN([C@@H](C)CO)S3(=O)=O)cc1	inactive
C[C@@H]1CN([C@@H](C)CO)C(=O)Cc2cc(NC(=O)CCC(F)(F)F)ccc2O[C@@H]1CN(C)S(=O)(=O)c1cn(C)cn1	inactive
Cc1ccc(S(=O)(=O)Nc2ccc3c(c2)C(=O)N([C@H](C)CO)C[C@@H](C)[C@@H](CN(C)CC2CCCCC2)OCCCC[C@@H](C)O3)cc1	active
C[C@H](CO)N1C[C@H](C)[C@H](CN(C)Cc2ccc(C(F)(F)F)cc2)OCCCC[C@H](C)Oc2ccc(NC(=O)CCC(F)(F)F)cc2C1=O	inactive
CNC[C@@H]1OCCCC[C@H](C)Oc2ccc(NC(=O)c3ccncc3)cc2C(=O)N([C@@H](C)CO)C[C@@H]1C	inactive
O=C(C[C@H]1CC[C@H]2[C@@H](COC[C@@H](O)CN2S(=O)(=O)c2ccc(Cl)cc2)O1)N[C@@H]1CCN(Cc2ccccc2)C1	active
C[C@H](CO)N1C[C@H](C)[C@H](CN(C)C(=O)Nc2ccc(C(F)(F)F)cc2)Oc2c(NC(=O)Nc3cccc4ccccc34)cccc2C1=O	inactive
C[C@@H]1CN([C@@H](C)CO)C(=O)c2cc(NC(=O)c3ccncc3)ccc2O[C@@H]1CN(C)S(=O)(=O)c1cccs1	inactive
CC(O)(P(=O)([O-])O)P(=O)([O-])O.[Na+].[Na+]	inactive
C[C@H]1CN([C@@H](C)CO)C(=O)c2cc(C#CCN(C)C)cnc2O[C@H]1CN(C)C(=O)c1cnccn1	inactive

SMILES	cytotoxicity call
Cc1noc(C)c1S(=O)(=O)Nc1cccc2c1O[C@@H](CN(C)CC1CC1)[C@@H](C)CN([C@H](C)CO)C2=O	inactive
C[C@@H]1CN([C@H](C)CO)C(=O)c2cccc(NC(=O)c3cnccn3)c2O[C@H]1CN(C)C(=O)Nc1ccc2c(c1)OCO2	inactive
Cc1ccc(S(=O)(=O)Nc2ccc3c(c2)C(=O)N([C@@H](C)CO)C[C@H](C)[C@@H](CN(C)C(=O)NC2CCCCC2)OCCCC[C@H](C)O3)cc1	active
Cc1ccc(S(=O)(=O)N(C)C[C@H]2Oc3cc(C#Cc4ccccc4)ccc3S(=O)(=O)N([C@H](C)CO)C[C@@H]2C)cc1	inactive
CC(O)(P(=O)(O)O)P(=O)(O)O	inactive
COc1ccc([Si](C)(C)[C@H]2[C@H](CCn3cc([C@H](O)c4ccccc4)nn3)O[C@@]3(C(=O)N(Cc4cccc(N5C(=O)c6cccc7cccc5c67)c4)c4ccccc43)[C@@H]2C)cc1	inactive
Cc1ccc(S(=O)(=O)Nc2ccc3c(c2)C(=O)N([C@H](C)CO)C[C@@H](C)[C@H](CN(C)C(=O)NC2CCCCC2)OCCCC[C@@H](C)O3)cc1	inactive
C[C@@H]1CN([C@@H](C)CO)C(=O)c2ccccc2-c2ccccc2CO[C@H]1CN(C)Cc1ccccc1C(F)(F)F	inactive
C=CCN1C(=O)[C@@]2(O[C@@H](CCn3cc(CCO)nn3)[C@H]([Si](C)(C)c3ccc(OC)cc3)[C@H]2C)c2cc(N3CCC3=O)ccc21	inactive
O=C1CCOC[C@@H]2CCCN12	inactive
C[C@@H]1CCCCO[C@@H](CN(C)Cc2ccccc2)[C@@H](C)CN([C@H](C)CO)C(=O)c2cc(NC(=O)CCCCCC(=O)Nc3ccccc3N)ccc2O1	inactive
CC(C)NC(=O)Nc1ccc2c(c1)C(=O)N([C@H](C)CO)C[C@H](C)[C@H](CN(C)C(=O)Nc1ccc(C(F)(F)F)cc1)OCCCC[C@H](C)O2	inactive
C[C@@H]1CCCCO[C@H](CN(C)C(=O)Nc2ccc(C(F)(F)F)cc2)[C@H](C)CN([C@H](C)CO)C(=O)c2cc(NS(=O)(=O)c3ccc(F)cc3)ccc2O1	active
C[C@@H]1CN([C@H](C)CO)C(=O)Cc2cc(NS(=O)(=O)c3ccc(Cl)cc3)ccc2O[C@@H]1CN(C)Cc1ccc(-c2ccccc2)cc1	active
C[C@H](CO)N1C[C@H](C)[C@@H](CN(C)C(=O)NC2CCCCC2)Oc2ccc(NC(=O)Cn3cnnn3)cc2C1=O	inactive
CC(C)NC(=O)Nc1ccc2c(c1)C(=O)N([C@@H](C)CO)C[C@H](C)[C@H](CN(C)Cc1ccc(C(F)(F)F)cc1)OCCCC[C@@H](C)O2	active
Cc1noc(C)c1NC(=O)N(C)C[C@@H]1OCCCC[C@H](C)Oc2ccc(NC(=O)Nc3cccc4ccccc34)cc2C(=O)N([C@@H](C)CO)C[C@H]1C	inactive
COc1nc(C#N)nc(N2CCCCC2)n1	inactive
O=C(C[C@H]1CC[C@@H]2[C@H](COC[C@H](O)CN2S(=O)(=O)c2ccc(F)cc2)O1)N[C@H]1CCN(Cc2ccccc2)C1	inactive
CNC[C@H]1OCCCC[C@@H](C)Oc2ccc(NC(=O)Nc3ccc(C(F)(F)F)cc3)cc2C(=O)N([C@@H](C)CO)C[C@H]1C	inactive
C[C@@H]1CN([C@H](C)CO)C(=O)Cc2cc(NC(=O)Cc3cn(C)c4ccccc34)ccc2O[C@@H]1CN(C)C(=O)Nc1ccc(C(F)(F)F)cc1	inactive
